Screens as filed in PubChem BioAssay.
ALOX12 inhib – qHTS Assay for Inhibitors of 12-hLO (12-human lipoxygenase); purified 12-hLO, xylenol orange hydroperoxide absorbance; Potency, µM (titrated, usually from 57.1 µM), hits mostly inhibitors; 0.12% of 150,000 active; AID 1452, 2008; also: nearly all actives have a fitted effect of over 55% in size
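Hydroperoxide formation by human 12-lipoxygenase from 40 uM arachidonic acid was followed colorimetrically via ferric-xylenol orange complex, using the 573/405 nm absorbance ratio. Enzyme concentration was 150 nM, with 30 min reaction at room temperature.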
p53ts 32C tox – qHTS Screen for Compounds that Selectively Target Cancer Cells with p53 Mutations: Cytotoxicity of p53ts Cells at the Permissive Temperature; Potency, µM (top dose mostly 46.1 µM), actives largely listed as cytotoxic; H1299-p53A138V at 32C, ATP luminescence viability, 24 h; 0.93% of 130,000 active; AID 924, 2007; also: nearly all actives have a fitted effect of over 55% in size
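Viability by ATPlite luminescence after 24 h compound treatment (up to 46 uM) at the permissive 32C. Cells are H1299 carrying p53 A138V. Scale runs from DMSO basal to 100 uM tamoxifen as full kill; AC50 from Hill fits.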
p53ts 39C tox – qHTS Screen for Compounds that Selectively Target Cancer Cells with p53 Mutations: Cytotoxicity of p53ts Cells at the Nonpermissive Temperature; H1299-p53A138V viability at 39C, ATP luminescence, 24 h; 1.5% of 130,000 active; AID 902, 2007; Potency, µM (titrated, usually from 46.1 µM), hits mostly cytotoxic; also: nearly all actives have a fitted effect of over 55% in size
HPGD inh – qHTS Assay for Inhibitors of HPGD (15-Hydroxyprostaglandin Dehydrogenase); Potency, µM, hits mostly inhibitors; purified HPGD, NADH fluorescence kinetic, PGE2 substrate; 4.3% of 150,000 active; 15-hydroxyprostaglandin dehydrogenase [NAD(+)] (Homo sapiens), P15428; active = well fitted inhibition curve with a large enough effect, not every such curve was filed as active; inconclusive = small, poorly fitted or top-dose-only effect, or another doubt; inactive = no such curve, though single readings can be large or run the other way
Target sequence (P15428 whole entry, looked up): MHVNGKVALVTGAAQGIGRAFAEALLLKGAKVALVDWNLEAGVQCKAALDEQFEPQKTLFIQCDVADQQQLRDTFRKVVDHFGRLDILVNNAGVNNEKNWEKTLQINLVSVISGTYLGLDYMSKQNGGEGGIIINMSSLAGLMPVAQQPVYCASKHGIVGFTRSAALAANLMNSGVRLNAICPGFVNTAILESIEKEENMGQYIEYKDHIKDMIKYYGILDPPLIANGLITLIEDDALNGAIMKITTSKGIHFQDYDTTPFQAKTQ
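20 nM HPGD preincubated 15 min at room temperature with compound in 50 mM Tris-HCl pH 8, 0.01% Tween 20. Started with 1 mM NAD+ and 30 uM prostaglandin E2; NADH fluorescence (360/450 nm) read 5 times over 30-s intervals, last minus first.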
Large screens that a line does not name were inactive. Sampled rows, rich in hits. Any-hit rate of the full collection: about 4.4%. Unless noted, calls follow the shape of the dose curve; as a rule, active = well fitted curve in the direction sought with a large enough effect; inconclusive = small, poorly fitted or top-dose-only effect, or another doubt; inactive = no such curve, though single readings can be large; an effect the other way counts as inactive or inconclusive.

CC(C)COc1ccc(C(=O)NCc2ccco2)cc1	HPGD inh 16µM
CCOC(=O)c1cccc(NC(=O)Nc2ccc3c(c2)N(C)C(=O)c2ccccc2S3)c1	none (no result: ALOX12 inhib, HPGD inh)
O=C(NCc1ccco1)c1ccc(COc2cccc3ccccc23)cc1	HPGD inh inconclusive
Cc1noc(C)c1-c1cc(NCc2cccs2)ncn1	none (no result: ALOX12 inhib, HPGD inh)
c1ccc(Nc2nc(-c3cccs3)cs2)nc1	p53ts 32C tox 12.6µM, p53ts 39C tox inconclusive
Cc1csc(SCC(=O)NC23CC4CC(CC(C4)C2)C3)n1	HPGD inh 28.2µM (no result: p53ts 32C tox, p53ts 39C tox)
CN1Cc2cc(C(=O)c3ccccc3O)cnc2NC1=O	HPGD inh 25.1µM (no result: p53ts 32C tox, p53ts 39C tox)
COc1ccc(N=Nc2nc3cc(Br)c(Br)cc3n2C)c(OC)c1	HPGD inh 7.9µM (no result: p53ts 32C tox)
CCCCCOc1ccc(/C=c2\sc3nc(=O)c(-c4ccccc4)nn3c2=O)cc1OC	none (no result: p53ts 32C tox)
Cc1coc2cc3oc(=O)c(CC(=O)NCc4cccc(Cl)c4)c(C)c3cc12	p53ts 39C tox inconclusive (no result: ALOX12 inhib, HPGD inh)
O=C(c1cccc([N+](=O)[O-])c1)N1c2nc(-c3ccco3)nn2C2(CCCCC2)[C@@H]2CCCC[C@@H]21	none (no result: ALOX12 inhib, HPGD inh)
S=C(Cc1cccnc1)N1CCOCC1	HPGD inh 22.4µM (no result: p53ts 32C tox, p53ts 39C tox)
Cc1ccc(Nc2nc(C)nc(N)c2S(=O)(=O)c2ccccc2)cc1	none (no result: ALOX12 inhib, HPGD inh)
CSc1oc(-c2ccc(F)cc2)nc1S(=O)(=O)c1ccc(F)cc1	none (no result: p53ts 32C tox, p53ts 39C tox)
CC(C)Oc1ccc(CNC(=O)CC(c2ccccc2)c2cc(Cl)ccc2O)cc1 (stereo not drawn)	none (no result: p53ts 32C tox, p53ts 39C tox)
Cc1cc(Cl)ccc1OCc1n[nH]c(=S)n1C1CCCCC1	ALOX12 inhib inconclusive, HPGD inh 5.01µM (no result: p53ts 32C tox, p53ts 39C tox)
Cc1ccc(CNC(=O)C(OC(=O)c2ccco2)C(C)C)cc1 (stereo not drawn)	HPGD inh 4.5µM
O=C(O)c1ccc(B(O)O)cc1	none
O=C(NCc1ccco1)c1cccc2ccccc12	HPGD inh 14µM
COc1cccc(NC(=O)c2cc3c(=O)n(Cc4cccnc4)ccc3nc2C)c1	none (no result: ALOX12 inhib, HPGD inh)
CCCCCCNC(=O)CC(c1ccccc1)c1cc(Br)ccc1O (stereo not drawn)	p53ts 32C tox inconclusive, p53ts 39C tox inconclusive, HPGD inh 8.91µM
CCSc1nnc2c(n1)OC(c1ccc(OC)c(OC)c1)N(C(C)=O)c1ccccc1-2 (stereo not drawn)	none (no result: ALOX12 inhib, HPGD inh)
Cc1cccc(C)c1NC(=O)c1oc2ccc3c(c2c1C)C(=O)CC(C)(C)O3	none (no result: ALOX12 inhib, HPGD inh)
Cn1c(C(=O)NCCc2ccccc2)cc2sc(Cl)cc21	p53ts 32C tox 15.8µM, p53ts 39C tox 12.6µM (no result: ALOX12 inhib, HPGD inh)
CCc1ccc(NC(=S)NC(=O)CC(C)C)cc1	HPGD inh inconclusive (no result: p53ts 32C tox, p53ts 39C tox)
c1cncc(Nc2nc(-c3cccnc3)cs2)c1	none
Cc1cc(C)c2c(CC(=O)O)coc2c1	HPGD inh 20µM
Cn1c(C(=O)N2CCN(Cc3ccccc3)CC2)cc2c(=O)n(C)c3ccccc3c21	HPGD inh 15.8µM
Cc1ccccc1Cn1c(=O)n(CCc2ccccc2)c(=O)c2ccccc21	none (no result: ALOX12 inhib, HPGD inh)
NC(=S)Nc1ccc(Oc2ccc(NC(N)=S)cc2)cc1	ALOX12 inhib inconclusive, HPGD inh 22.4µM (no result: p53ts 32C tox, p53ts 39C tox)
CCOc1c(OC(C)=O)ccc(/C=C2\N=C(SCC)SC2=O)c1[N+](=O)[O-]	HPGD inh 10µM (no result: p53ts 32C tox, p53ts 39C tox)
O=C(NCc1ccco1)c1sc2cc(F)ccc2c1Cl	HPGD inh 25µM
Clc1ccc(OCc2nc(-c3ccc(-n4cccc4)cc3)no2)cc1	none (no result: ALOX12 inhib, HPGD inh)
O=C(Nc1ccccn1)c1ccc2ccccc2n1	p53ts 32C tox 15.8µM, p53ts 39C tox 15.8µM
COc1ccc2c(c1)Cc1sc(NC(=O)c3cccc(Cl)c3)nc1-2	p53ts 32C tox inconclusive, p53ts 39C tox 25.1µM (no result: ALOX12 inhib, HPGD inh)
CCc1ccc(C2=CC(c3cccc(C)c3)n3c(nc4ccccc43)N2)cc1 (stereo not drawn)	p53ts 32C tox 8.91µM, p53ts 39C tox 5.01µM (no result: ALOX12 inhib, HPGD inh)
CC1CCN(C(=O)c2cc(-c3ccc(Cl)c(Cl)c3)on2)CC1	HPGD inh 14.1µM
O=S(=O)(Nc1ccc(Cc2ccncc2)cc1)c1ccc(Cl)c(Cl)c1	none (no result: p53ts 32C tox, p53ts 39C tox)
O=C(NCc1ccco1)c1ccc(OCC2CCCO2)cc1 (stereo not drawn)	HPGD inh inconclusive
Cc1c(C(=O)Nc2cccc(C(F)(F)F)c2)oc2ccc3c(c12)C(=O)CC(C)(C)O3	p53ts 39C tox 15.8µM (no result: ALOX12 inhib, HPGD inh)
Cc1cccc(CNc2nc(-c3ccc4c(c3)OCO4)nc3ccccc23)c1	none (no result: ALOX12 inhib, HPGD inh)
CCOC(=O)c1cccc(NC(=O)CC2C(=O)N(c3ccc(F)cc3)C(=O)N2Cc2cccc(OC)c2)c1 (stereo not drawn)	none (no result: ALOX12 inhib, HPGD inh)
CCOc1cccc(=O)c2c(C)n(C)c(C)c12	none
COC(=O)Oc1nsnc1N1CCOCC1	HPGD inh 14.1µM
